About 6,200 (1.7%) of roughly 360,000 compounds were called active.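 How the source made its calls: active means inhibition of at least 50% at 20 µM; inactive means the rest.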 Shown is part of a subset that was picked to be rich in actives.
Assay: Peg3 promoter-driven luciferase inhibitors, primary screen, cell-based, HeLa, luciferase luminescence (AID 588405)
Conditions: HeLa PEG-Prom luciferase reporter, overnight, at 20 µM, stronger effect = higher value
In the case of `Cc1ccc(C)c(S(=O)(=O)N2CCN(c3ncnc4sccc34)CC2)c1`, the inhibition is reported as 58.5% (active). With `COc1ccc(N2C(=O)CCC(C(=O)Nc3ccccn3)C2c2ccc(OC)c(OC)c2)cc1` (centres undefined) the inhibition was 12.5% (inactive). With `Cc1ccc(O)c(/C=N/NC(=O)COc2ccc3c(C)cc(=O)oc3c2)c1` the inhibition was 66.5% (active). For `NCCCNC(=S)NCCCN(Cc1ccc(Cl)cc1)c1ccc(Br)cn1`, the inhibition was 85.8% (active). With `CC1(C(=O)NCc2ccc3c(c2)OCO3)CCN1C(=O)Cc1cccs1` (centres undefined) the inhibition was -1.89% (inactive). With `CCn1cc(CN2CCC(C(=O)Nc3cccc(-c4cccc(Cl)c4)c3)CC2)c(C)n1` the inhibition was 105% (active). With `COc1cc(C=C(OC(C)=O)c2ccc3c(c2)OCO3)cc(OC)c1OC` the inhibition was 7.01% (inactive). In the case of `CCN(CC)CCNC(=O)c1sc2ncn(CC(=O)Nc3ccc(C)c(Cl)c3)c(=O)c2c1C`, the inhibition is reported as 87.1% (active). For `O=C(NCC(O)c1nc2ccccc2[nH]1)c1ccc(Br)cc1` (centres undefined), the inhibition was -5.63% (inactive). With `CCc1nc2c(OCCOc3ccc(F)cc3)cccn2c1N(C)C(=O)c1ccccc1F` the inhibition was 14.6% (inactive). With `CC1(c2ccccc2)NC(=O)N(CC(=O)Nc2cc(Cl)ccc2N2CCOCC2)C1=O` (centres undefined) the inhibition was 2.35% (inactive). For `CSCC[C@H](NC(=O)CCCn1nnc2ccccc2c1=O)C(=O)O`, the inhibition was 4.76% (inactive). For `O=C(Cc1ncc(C(F)(F)F)cc1Cl)Nc1cccc(Br)c1`, the inhibition was 3.22% (inactive). For `CCc1nc2c(OCc3ccc(C(F)(F)F)cc3)cccn2c1N(C)C(=O)CC(C)C`, the inhibition was 15.7% (inactive). For `CCC(=O)N1CCCC1(C)C(=O)Nc1ccc2c(c1)CCN2C(C)=O` (centres undefined), the inhibition was 4.54% (inactive). With `CC(=NNC(=S)N1CCCCCC1)c1ccccn1` the inhibition was -62.9% (inactive). In the case of `NC(N)=N/N=C/c1ccc(OCc2ccc(Cl)cc2Cl)cc1`, the inhibition is reported as 99.3% (active). With `COc1cccc(C(O)c2ncc(-c3ccc4ccccc4c3)[nH]2)c1` (centres undefined) the inhibition was -68.4% (inactive). With `C=CC[C@@H](CC(=O)N[C@@H](CO)Cc1ccccc1)C(=O)NCCOC(=O)[C@@H](CC=C)CC(=O)OC(C)(C)C` the inhibition was 4.88% (inactive). With `COc1cccc(/C=C2\SC(=S)N(CCCC(=O)N3CCOCC3)C2=O)c1` the inhibition was -13.7% (inactive). With `Cc1ccc(F)c(S(=O)(=O)NC(=O)C2(C)CCN2C(=O)CCc2cccs2)c1` (centres undefined) the inhibition was -1.22% (inactive). In the case of `O=C(Nc1cccc(NC(=O)c2ccccc2[N+](=O)[O-])c1)c1ccccc1Cl`, the inhibition is reported as -9.06% (inactive). With `Cc1ccc2sc(N(CCN(C)C)C(=O)/C=C/c3cccs3)nc2c1C` the inhibition was 19.8% (inactive). In the case of `COC(=O)Cc1ccc(OC2(C)CCN(Cc3ccc4c(c3)OCCO4)C2)cc1` (centres undefined), the inhibition is reported as -18.6% (inactive). In the case of `COc1ccc(Br)c(Cn2c(C)c(C(=O)NCc3cccs3)sc2=O)c1`, the inhibition is reported as 7.67% (inactive). For `O=C(NCc1ccc(F)cc1)c1cc(C2CCCCN2C(=O)c2cccs2)on1` (centres undefined), the inhibition was 12.7% (inactive). In the case of `CCNC(=O)C1(C)CCCN1C(=O)c1ccc(N(C)C)cc1` (centres undefined), the inhibition is reported as -3.48% (inactive). In the case of `Fc1cccc(Cc2c(-c3cccc(Cl)c3)nc3ccc(Br)cn23)c1`, the inhibition is reported as -153% (inactive). With `CCCC(O)(c1ccc(OC)cc1)C(CN(C)C)c1ccccc1` (centres undefined) the inhibition was 7.67% (inactive). For `O=[N+]([O-])c1ccc(CN2CC(N3CC=CC3)CS2(=O)=O)cc1` (centres undefined), the inhibition was -12% (inactive). With `Nc1nc2c(ncn2[C@@H]2O[C@H](CNCc3ccc(OCCCN4CCOCC4)cc3)[C@@H](O)[C@H]2O)c(=O)[nH]1` the inhibition was -2.38% (inactive). For `O=C(CCS(=O)(=O)c1ccccc1)Nc1nc2c(s1)CCCC2`, the inhibition was -47.1% (inactive). With `CC1CC(C)CN(CC(=O)N2c3ccccc3CCc3ccccc32)C1` (centres undefined) the inhibition was 9.54% (inactive). For `CC1(C(=O)NCc2ccco2)Cc2c(-c3ccc4c(c3)OCO4)ccnc2O1` (centres undefined), the inhibition was 7.44% (inactive). For `COc1ccc(/C=C/C(=O)c2c(O)cc(OC)cc2OC)cc1`, the inhibition was -132% (inactive). In the case of `COc1ccc(C(=O)N2CCCCC2c2cc(C(=O)Nc3ccccc3)no2)cc1` (centres undefined), the inhibition is reported as 1.75% (inactive). With `CCOC(=O)C(C(=O)OCC)C(C#N)c1ccccc1` (centres undefined) the inhibition was 1.45% (inactive). For `CC(Nc1ccc([N+](=O)[O-])cc1[N+](=O)[O-])c1ccccc1` (centres undefined), the inhibition was 31.3% (inactive). In the case of `Cc1ccc(N(Cc2cc3ccccc3[nH]c2=O)C(=O)c2cccs2)cc1`, the inhibition is reported as 11.2% (inactive). In the case of `CCCn1c2ccccc2c2cnn(CC(=O)NCCCN3CCCCC3CC)c(=O)c21` (centres undefined), the inhibition is reported as 17.1% (inactive). For `CN1CCN(CCCNC(=O)c2ccc(/C=C3\Oc4ccccc4N(Cc4ccc(Cl)cc4)C3=O)cc2)CC1`, the inhibition was 109% (active). For `CCCNC(=O)C1(C)CCN(C(=O)c2cc(F)ccc2C)C1` (centres undefined), the inhibition was -1.83% (inactive). For `CC1(C(=O)NS(=O)(=O)c2cccc(F)c2)CCN1C(=O)Cc1ccc(Cl)cc1Cl` (centres undefined), the inhibition was -4.9% (inactive). In the case of `Cc1cccc(NC(=O)c2nc(S(=O)(=O)Cc3ccccc3)ncc2Cl)c1`, the inhibition is reported as 111% (active). In the case of `COc1ccccc1NC(=O)CC(NCCN(C)C)C(=O)O` (centres undefined), the inhibition is reported as 6.79% (inactive). In the case of `CC(C)CCN1CCN(Cc2cn[nH]c2C2CCCCC2)CC1CCO` (centres undefined), the inhibition is reported as 8.83% (inactive). For `CCOC(=O)C1CCCN(C(=O)c2cccc3ccccc23)CC1` (centres undefined), the inhibition was 10.3% (inactive). With `COc1ccc(CN(C)C(=O)Cc2c[nH]c3ccccc23)c(OC)c1OC` the inhibition was 13.2% (inactive). For `CNC(=O)c1cccc2nc3ccccc3nc12`, the inhibition was 6.22% (inactive). With `CCOc1cc(NS(=O)(=O)c2ccc(OC)cc2)c(OCC)cc1NC(C)=O` the inhibition was 11.6% (inactive). With `COCC(C)n1c(C)cc(C(=O)COc2ccc(C)nc2[N+](=O)[O-])c1C` (centres undefined) the inhibition was 43.5% (inactive). With `CN(C)C(=O)c1cccc(-c2cnc3c(NC=O)cc(-c4ccc(F)cc4)cn23)c1` the inhibition was 35.5% (inactive). With `Cc1cccc(NC(=O)c2ccc(S(=O)(=O)N(C)CC3CCCO3)cc2)c1C` (centres undefined) the inhibition was 4.42% (inactive). In the case of `O=C(C1=C(O)C(=O)N(CCOCCO)C1c1ccccn1)c1cccs1` (centres undefined), the inhibition is reported as -2.88% (inactive). For `Cc1csc(NC(=O)CSc2nc(=O)cc(N)n2-c2ccc(F)cc2)n1`, the inhibition was 1.12% (inactive). For `Cc1nccn1-c1ccc(NC(=O)[C@H]2O[C@@H](n3cnc4c(N)ncnc43)[C@H](O)[C@@H]2O)cc1`, the inhibition was 7.92% (inactive). In the case of `COc1ccc(OC)c(Cc2nnc(CCC(=O)NC3CCCC3)o2)c1`, the inhibition is reported as -30.2% (inactive). With `c1ccc(C(=NNc2nc3ccccc3s2)c2ccccn2)cc1` the inhibition was 60.3% (active). In the case of `O=C(COC(=O)CNC(=O)c1ccco1)Nc1ccc(F)cc1`, the inhibition is reported as 8.45% (inactive). In the case of `O=C1Nc2cc(C(=O)N3CCC(N4CCCCC4)CC3)ccc2S/C1=C\c1ccccc1`, the inhibition is reported as 90.7% (active). For `O=C1CCN(Cc2ccccc2)CCN1[C@H](CSc1ccccc1)c1ccccc1`, the inhibition was -23.1% (inactive). For `C/C(=N/Nc1nc(-c2ccccc2)c(CC(=O)O)s1)c1ccccc1`, the inhibition was -245% (inactive). With `COc1ccc2sc(-c3ccccc3OC)c(-c3ccc(OCCN4CCCC4)cc3)c2c1` the inhibition was 34.9% (inactive). For `CN(C(=O)CN1CCN(c2cc(-c3ccc(OCc4ccccc4)cc3)ncn2)CC1)c1ccccc1`, the inhibition was -2.84% (inactive). For `CCOc1cc(N2CCOCC2)c(OCC)cc1NC(=O)c1ccc(C)s1`, the inhibition was -88.6% (inactive). In the case of `COc1cc(OC)nc(N/N=C(\c2ccccc2)c2ccncc2)n1`, the inhibition is reported as -16.6% (inactive). For `CN(C)CCNC(=O)c1ccc(-c2cn3c(-c4ccc(Oc5ccccc5)cc4)cnc3cn2)cc1`, the inhibition was 99.7% (active). For `O=C1NC[C@H](Cc2ccc(O)cc2)N(C[C@H]2CCCN2C[C@H](Cc2ccccc2)N2C[C@H](Cc3ccccc3)N(CCc3ccccc3)C(=O)C2=O)C1=O`, the inhibition was -4.33% (inactive). In the case of `CCOc1cc(N2CCOCC2)c(OCC)cc1NC(=O)COC(=O)[C@H](Cc1c[nH]c2ccccc12)NC(C)=O`, the inhibition is reported as 22.9% (inactive). With `Cc1ccccc1-c1n[nH]c(=S)n1/N=C/c1ccc(-c2ccccc2Br)o1` the inhibition was 13.5% (inactive). For `O=C(NCc1cccnc1)c1ccc2nc([C@@H]3O[C@H](CO)[C@H](O)[C@H](O)[C@H]3O)[nH]c2c1`, the inhibition was 15.8% (inactive). For `CN1OC[C@@H]2CN(C(=O)c3cccnc3)[C@H](c3ccc(N4CCCCC4)cc3)C[C@@H]21`, the inhibition was -11.6% (inactive). For `CCOP(=O)(OCC)C(Cc1ccccc1)N=C(c1ccccc1)c1ccccc1` (centres undefined), the inhibition was 41.3% (inactive). With `COc1ccc2sc(-c3ccc(S(C)(=O)=O)cc3)c(C#Cc3cncn3C)c2c1` the inhibition was 54.5% (active). With `CC(C)Cc1ccc(-c2cc3nc(NCc4cccc(Cl)c4)ccn3n2)cc1` the inhibition was -178% (inactive). In the case of `CC1C(C)N(C(=O)CCl)c2ccccc2N1C(=O)CCl` (centres undefined), the inhibition is reported as 99.2% (active). In the case of `CCc1ccc(C2N3CC4([N+](=O)[O-])CN2CC([N+](=O)[O-])(C3)C4(C)C)cc1` (centres undefined), the inhibition is reported as 27.3% (inactive). With `O=C(/C(=C/c1cccc(Cl)c1)c1nc2ccccc2[nH]1)c1ccccc1` the inhibition was 109% (active). For `NC(=O)C1CCN(C(=O)c2ccc(-c3ccccc3)cc2)CC1`, the inhibition was 5.02% (inactive). For `Cc1nn(CC(=O)NCCc2ccccc2)c(=O)c2cc3occc3n12`, the inhibition was -8.09% (inactive). In the case of `Cc1cccc(-n2ncc(Cl)c(Cl)c2=O)c1`, the inhibition is reported as 109% (active). For `COc1ccc(NC(=O)C2Cc3c(-c4ccc5c(c4)OCO5)ccnc3O2)cn1` (centres undefined), the inhibition was 21.4% (inactive). For `CC(C)Nc1ncnc2c1ncn2[C@H]1CN(Cc2ccncc2)C[C@@H](CO)O1`, the inhibition was -7.45% (inactive). For `CN1CCC[C@@H]1CCO[C@](C)(c1ccccc1)c1ccc(Cl)cc1`, the inhibition was 14.3% (inactive).
